Among all 62,000 compounds or so, about 95 (0.2%) were called active. What follows is part of a selection rich in actives, with near analogues and random picks from the rest. Unmarked numbers belong to inactive results.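 How the source made its calls: active means inhibition above 20% in each of the two mixture wells holding the compound; inactive means inhibition of 20% or less in either well.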

In the assay the target is Cathepsin G (Homo sapiens) (UniProt P08311). The assay is described as follows: blockers of neutrophil cathepsin G protease – biochemical, pooled compound mixtures, AMC fluorescence, primary screen (AID 581).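 Further: 0% = enzyme control without mixture and 100% = blank lacking enzyme.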 Conditions: purified enzyme, AMC-tetrapeptide fluorescence, active compounds read high, screened at 5 µM (by protocol).
Chain of Cathepsin G (Homo sapiens) (P08311 21-244 limits assumed): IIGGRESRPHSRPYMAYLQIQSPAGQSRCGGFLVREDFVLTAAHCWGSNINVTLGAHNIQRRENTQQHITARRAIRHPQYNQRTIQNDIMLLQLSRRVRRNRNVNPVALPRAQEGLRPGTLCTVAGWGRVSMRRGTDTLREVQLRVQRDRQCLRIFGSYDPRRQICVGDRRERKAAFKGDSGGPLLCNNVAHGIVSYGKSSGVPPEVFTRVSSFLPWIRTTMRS
In the case of `O=C(CN1CCOCC1)N1CCCc2c1c(=O)oc1ccc(OCc3ccccc3)cc21`, the inhibition is -5.32%. The value for `CN(c1ccc(C(=O)NCCC2=CCCCC2)cc1)S(C)(=O)=O` was 1.87%; that for `Cc1cc(C)nc(N2C(=O)CC(Cc3ccccc3)C2=O)n1` (configuration not stated) was -4.68%; that for `O=C(CCN1C(=O)C2C3C=CC(C3)C2C1=O)Nc1ccccc1F` (configuration not stated) was 6.93%. The result for `COc1ccc(C(=O)Nc2ccc(S(=O)(=O)Nc3onc(C)c3C)cc2)cc1OC` reads -6.97%; that for `Cc1ccccc1OCCC(=O)Nc1c(C)n(C)n(-c2ccccc2)c1=O`, 16.9%. The value for `Cn1c(SCc2c(F)cccc2Cl)nnc1-c1cnccn1` was 3.17%. On to `CC(=O)N(CC1CCCO1)C1(C(=O)NC2CCCC2)CCCCC1` (configuration not stated), for which the inhibition was 10.3%. The result for `CCOC(=O)CNC(=O)CSc1nnc(-c2cccc(OC)c2)n1CC` reads -5.21%; that for `O=C(O)CSC(NC(=O)c1cccnc1)(C(F)(F)F)C(F)(F)F`, 4.23%; that for `O=C1N(Cc2ccc3c(c2)OCO3)c2ccccc2C1(O)c1c[nH]c2ccccc12` (configuration not stated), 1.27%.

For the molecule `COc1ccccc1N1CC(O)=C(c2nc3ccccc3s2)C1=N`, the inhibition is -0.35%.

Regarding `O=c1ccn(Cc2ccccc2Cl)cc1`, the inhibition was -1.12%.

On to `Cc1nc(-c2ccc(NC(=O)c3cccs3)cc2)cs1`, for which the inhibition was 8.02%. The result for `Oc1c(C(c2ccccn2)N2CCOCC2)ccc2cccnc12` (configuration not stated) reads 13.3%; that for `COc1ccc(OCCCON2C(=O)c3ccccc3C2=O)cc1`, -4.08%.

`O=C(CNCCO)NC12CC3CC(CC(C3)C1)C2`: the inhibition is 11.2%. The result for `Cc1ccc(CNC(=O)C2CCCN(S(C)(=O)=O)C2)cc1` (configuration not stated) reads -3.54%. The result for `CC1(C)CC(=O)C=C(NC2CC(C)(C)NC(C)(C)C2)C1` reads 6.34%; that for `Cc1ccc(-n2c(N)c(C(=O)N3CCOCC3)sc2=S)c(C)c1`, 11.4%; that for `Cc1cc2c(cc1C)NC(c1ccccn1)C1=C(CC(C)(C)CC1=O)N2` (configuration not stated), 9.5%. The result for `Cc1ccc(S(=O)(=O)N2CCN(Cc3cccc(C)c3O)CC2)cc1` reads 2.48%. For the molecule `O=C1CCC(C(=O)Nc2ccc(OC(F)F)cc2)N1` (configuration not stated), the inhibition is 1.46%. The value for `COc1ccc(CC(=O)n2nc(-c3cccnc3)nc2N)cc1` was 14.7%; that for `COC(=O)c1ccc(OC(=O)c2nn(C)cc2Cl)c(OC)c1` was 1.08%; that for `COc1ccc2c(c1)CCc1c(C(=O)N3CCCC3)noc1-2` was 18.8%. On to `O=c1c2ccccc2[nH]c(=S)n1CCN1CCC(=C(c2ccc(F)cc2)c2ccc(F)cc2)CC1`, for which the inhibition is 13.1%. `Cc1cc(C(=O)Nc2c(C)n(C)n(-c3ccccc3)c2=O)cs1`: the inhibition was 8.47%. Consider `COc1ccccc1N1CCN(CCCCOc2ccc(F)cc2)CC1`, for which the inhibition is 13.1%. The value for `Cc1ccc(-c2nc(CS(=O)CC(=O)NC3CCCC3)c(C)o2)cc1` (configuration not stated) was -3.33%; that for `Cn1c(-c2ccc(C(=O)c3ccccc3)s2)nc2ccccc21` was 2.31%.

Turning to `COc1ccc2nc(NC(=O)c3ccc(Br)s3)sc2c1`, the inhibition is 10.8%. The result for `ON=C1/C(=N\O)CC2(C/C1=N/O)OCCO2` reads -0.38%; that for `CCN1CCN(C(=O)c2ccccc2N(C)S(=O)(=O)c2ccc(C)cc2)CC1`, 3.35%; that for `COc1cccc(N(C(=O)c2ccn[nH]2)C2(C(=O)Nc3c(C)cccc3C)CCCCC2)c1`, 8.21%. The result for `O=C(NC1(C(F)(F)F)N=C2SCCN2C1=O)c1ccco1` (configuration not stated) reads 3.45%; that for `CCCCn1c(SCc2ncc(-c3ccccc3)o2)nc2cc(S(N)(=O)=O)ccc21`, 13.9%; that for `O=C(Cn1c(=O)sc2ccccc21)Nc1ccc2c(c1)OCCO2`, 1.24%. For `CCCOc1ccc(N2CC(C(=O)Nc3ccccn3)CC2=O)cc1` (configuration not stated), the inhibition was 1.22%. The result for `O=C1Nc2c(Br)cc(Br)cc2C1(O)N1CCOCC1` (configuration not stated) reads 1.49%; that for `O=C(c1cccnc1NCc1ccccc1)N1CCOCC1`, -5%; that for `Cn1c(=O)[nH]c(=O)c2c1nc(N(CCO)Cc1ccccc1)n2Cc1ccccc1Cl`, 5.71%. The result for `CN(C)c1ccnc2sc3c(=O)n(Cc4ccccc4)cnc3c12` reads -4.39%; that for `CC(=O)c1c(C)n(-c2ccc(N(C)C)cc2)c2ccc(OCC(N)=O)cc12`, 8.67%. Consider `O=C(Nc1cc(=O)[nH]c2ncnn12)c1ccccc1Cl`, for which the inhibition is -3.08%. The value for `Cc1cc(=O)[nH]c(SCc2cc(Cl)ccc2OC(F)F)n1` was 8.17%; that for `O=C(O)C1CC=C(Cl)CC1C(=O)NCc1ccccc1` (configuration not stated) was 12.7%.

`c1ccc2c(c1)OCC(c1nn3cnnc3s1)O2` (configuration not stated): the inhibition was 1.56%. The result for `O=C1CC(c2ccccc2)CC(O)=C1C=NCCN1CCOCC1` (configuration not stated) reads 14.8%. The result for `COc1ccc(C2C(C#N)=C(N)Oc3cc(N)ccc32)cc1OC` (configuration not stated) reads -2.81%; that for `O=C(CCCC(=O)N(CC(=O)NC1CCCC1)Cc1ccccc1Cl)Nc1ccccn1`, 7.61%; that for `CCN(CCCNC(=O)C1CCN(S(=O)(=O)c2cnc[nH]2)CC1)c1ccccc1`, 14.4%.

As to `Cc1ccc(N2C(=O)c3oc4ccccc4c(=O)c3C2c2cccnc2)nc1` (configuration not stated), the inhibition was 10.5%. The value for `CCOc1cc(CO)ccc1OCC(=O)N1CCCCC1` was 4.5%; that for `CC1(C)Cc2ccccc2-c2nc(CN3CCOCC3)[nH]c(=O)c21` was 3.33%; that for `Cc1ccccc1CSc1nnc(-c2cccnc2)n1N` was 14.2%.

For the molecule `CCOc1ccc(C(=O)N(Cc2ccc(N(C)C)cc2)C2CCS(=O)(=O)C2)cc1` (configuration not stated), the inhibition was 7.67%. The value for `O=C(c1cc(-c2cccc(O)c2)on1)N1CCc2ccccc2C1` was 5.56%. For `CCOC(=O)c1ccc(NC(=O)Cn2nnc(-c3ccc(C)cc3)n2)cc1`, the inhibition was -7.1%. The value for `CCOC(=O)CSc1nnc(-c2ccncc2)o1` was 7.88%.

Take `Cn1cccc1Cc1nnc(SCC(=O)NCc2ccc3c(c2)OCO3)n1CCc1ccccc1`: the inhibition is 10.5%. The result for `Cc1nn(Cc2ccc(Cl)c(Cl)c2)c(C)c1NC(=O)c1cc(C2CC2)on1` reads -8.5%.

By inhibition is commonly meant the drop in the measured response relative to a control, in per cent.

These data come from PubChem BioAssay AID581 (PCMD, 2007).
